GBA enhancer: increases beta-glucosidase activity in Gaucher fibroblasts. activation, % at 10 µM. L444P Gaucher fibroblasts, 4-MU-glucoside fluorescence, 3 days. P04062. 30,000 tested, 0.44% active; in the data active = activation above about 65%;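 also: 0% = vehicle wells and 100% = positive control wells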
Target sequence (P04062 whole entry L483P): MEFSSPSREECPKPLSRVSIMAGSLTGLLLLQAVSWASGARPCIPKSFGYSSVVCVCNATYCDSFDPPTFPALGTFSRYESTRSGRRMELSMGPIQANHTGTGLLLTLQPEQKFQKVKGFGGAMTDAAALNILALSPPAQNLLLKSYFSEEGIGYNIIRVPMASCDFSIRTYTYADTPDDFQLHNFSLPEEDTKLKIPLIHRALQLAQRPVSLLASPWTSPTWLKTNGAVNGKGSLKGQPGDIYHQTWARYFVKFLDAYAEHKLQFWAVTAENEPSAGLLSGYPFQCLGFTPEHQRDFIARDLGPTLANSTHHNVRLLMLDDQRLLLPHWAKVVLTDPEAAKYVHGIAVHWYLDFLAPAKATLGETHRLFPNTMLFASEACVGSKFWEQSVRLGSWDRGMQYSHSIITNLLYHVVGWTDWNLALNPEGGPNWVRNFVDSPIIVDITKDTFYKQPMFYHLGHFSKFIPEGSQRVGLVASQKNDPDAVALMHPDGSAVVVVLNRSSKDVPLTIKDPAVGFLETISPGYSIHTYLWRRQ
* = called active by the depositor. This excerpt belongs to a sample that is enriched for hits.

SMILES	GBA enhancer
CC(=O)C(Sc1nn(C)c(=S)s1)C(=O)Nc1ccccc1 (stereo not drawn)	-10.3
CCc1ccc(NC(=O)Cn2c(SC)nc3ccccc32)cc1	82.2*
O=C(CCCn1c(=S)[nH]c2cc3c(cc2c1=O)OCO3)N1CCN(c2ccc(F)cc2)CC1	-21.0
CCOC(=O)N1CCN(C(=O)c2ccc(Cn3c(=S)[nH]c4cc5c(cc4c3=O)OCO5)cc2)CC1	-13.8
Cc1ccc(NC(=O)CN(C)S(=O)(=O)c2cccc3nsnc23)cc1Cl	-38.6
O=C1C2C3C=CC(C3=C3CCCCC3)C2C(=O)N1Cc1ccccc1 (stereo not drawn)	-11.5
CN(Cc1ccccc1)C(=O)CSc1nnc(-c2ccco2)n1-c1ccccc1	-4.5
O=C(O)c1ccc2c(c1)CC(c1ccccc1)OC2=O (stereo not drawn)	-20.7
COc1cccc(NC(=O)C2C3C=CC4(O3)C2C(=O)N(C2CC2)C4C(=O)NC2CCCCC2C)c1 (stereo not drawn)	-10.0
CC(C)CCNC(=O)CN(C)S(=O)(=O)c1cccc2nsnc12	0.3
O=C(NC(=O)c1ccc(Cl)cc1)Nc1cc(N2CCCCC2)ncn1	-22.8
CCOC(=O)N1CCN(C(=O)c2ccc3c(=O)n(Cc4ccc(OC)cc4)c(=S)[nH]c3c2)CC1	-34.8
COc1ccc2cc3cc(C(=O)NCCN4CCN(Cc5ccccc5)CC4)oc3nc2c1	22.1
CCOC(=O)SC1=N/C(=C\c2ccc(N(C)C)cc2)C(=O)S1	10.2
O=C1c2ccccc2C(=O)N1CCCc1nc(-c2ccccn2)no1	-3.7
CCCCN(CC)CCCNC(=O)c1cc2cc3ccc(OC)cc3nc2o1	123.2*
COC(=O)Cn1cnc2c(C#N)c3n(c2c1=O)CCCCC3	-11.3
COc1ccccc1OCc1nc(Cc2ccc(Cl)cc2)no1	8.2
C=CCSC1=N/C(=C\c2ccsc2)C(=O)S1	401.6*
CC(C)(C)N1C(=O)c2ccc(C(=O)O)cc2C1=O	7.3
CN(CC(=O)Nc1ccc(F)c(F)c1)S(=O)(=O)c1cccc2nsnc12	120.9*
